Measured values from PubChem BioAssay AID2284375 (EPA ToxCast).
Records with an inconclusive call do not appear. Activity calls are given as the source filed them. Rule for the calls: active = hit-call score of the fitted dose curve at least 0.9, where 1 is the maximum; inconclusive = response in the unintended direction; inactive = score below 0.9.

target: Estrogen receptor (Homo sapiens) (UniProt P03372); assay: ERF_US_NR_hESR1: Eurofins (ERF) Nuclear Receptor (NR) Cell Based Protein-Protein Interaction LeadHunter Assay for human Estrogen Receptor alpha (ERa) Agonism
Sequence (P03372 whole entry, looked up): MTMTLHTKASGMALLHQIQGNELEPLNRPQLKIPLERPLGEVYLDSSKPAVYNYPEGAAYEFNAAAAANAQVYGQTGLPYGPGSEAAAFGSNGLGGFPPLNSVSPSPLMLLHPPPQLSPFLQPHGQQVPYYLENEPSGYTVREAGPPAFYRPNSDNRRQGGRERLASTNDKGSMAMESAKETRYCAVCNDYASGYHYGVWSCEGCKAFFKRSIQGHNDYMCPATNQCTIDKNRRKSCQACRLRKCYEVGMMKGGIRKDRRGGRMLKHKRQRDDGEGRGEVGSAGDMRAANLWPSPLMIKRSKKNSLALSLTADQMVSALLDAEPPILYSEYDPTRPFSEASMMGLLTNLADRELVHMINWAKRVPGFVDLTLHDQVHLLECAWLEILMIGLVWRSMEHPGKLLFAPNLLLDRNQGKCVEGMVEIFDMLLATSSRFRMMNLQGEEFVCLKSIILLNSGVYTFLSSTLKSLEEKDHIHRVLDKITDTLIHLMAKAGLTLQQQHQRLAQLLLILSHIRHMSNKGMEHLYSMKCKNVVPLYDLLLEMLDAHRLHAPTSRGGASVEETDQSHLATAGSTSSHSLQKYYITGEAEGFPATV
Experimental: ERF_US_NR_hESR1 is a cell-based, single-readout assay that uses extracted gene-proteins in a cell-line assay. Measurements were taken 5 hours after chemical dosing in a 384-well plate. See ERalpha Human Estrogen NHR Cell Based Agonist Protein-Protein Interaction Assay, DiscoverX.ERF_US_NR_hESR1 is an assay component calculated from the ERF_US_NR_hESR1 assay. It is designed to […].Data from the assay component ERF_US_NR_hESR1 was analyzed at the assay endpoint, ERF_US_NR_hESR1, in the positive analysis fitting direction relative to DMSO as the negative control and baseline of activity. Using a type of binding reporter, gain-of-signal activity can be used to understand changes in binding as they relate to gene ESR1. To generalize the intended target to other relatable targets, this assay endpoint is annotated to the nuclear receptor intended target family, where the subfamily is steroid.
Cells were seeded in a total volume of 20 uL into white walled, 384-well microplates and incubated at 37C overnight prior to testing. Briefly, intermediate dilution of sample stocks was performed to generate 5X sample in assay buffer. 5 uL of 5X sample was added to cells and incubated at37C for 300 minutes. Final assay vehicle concentration was 1%. The results are expressed as a percent efficacy of the control ligand.

| SMILES | outcome | AC50 |
| --- | --- | --- |
| N=C(N)C(F)(F)C(F)(F)C(F)(F)C(F)(F)C(F)(F)C(F)(F)C(F)(F)F | inactive |  |
| FC(F)(F)C(F)(F)C(F)(F)C(F)(F)CCI | inactive |  |
| NC(=O)C(F)(F)C(F)(F)C(F)(F)C(F)(F)C(F)(F)C(F)(F)C(F)(F)F | inactive |  |
| O=P(O)(O)OCCC(F)(F)C(F)(F)C(F)(F)C(F)(F)C(F)(F)C(F)(F)F | inactive |  |
| FC(F)(I)C(F)(F)C(F)(F)C(F)(F)C(F)(F)C(F)(F)I |  | 12.1 µM (active) |
| OCC(F)(F)C(F)(F)C(F)(F)C(F)(F)C(F)(F)C(F)(F)C(F)(F)C(F)(F)CO |  | 17.1 µM (active) |
| FC(F)(F)C(F)(F)C(F)(F)C(F)(F)C(F)(F)C(F)(F)I | inactive |  |
| O=C(O)C(F)(OC(F)(F)C(F)(OC(F)(F)C(F)(F)C(F)(F)F)C(F)(F)F)C(F)(F)F (stereo not drawn) | inactive |  |
| OCCC(F)(F)C(F)(F)C(F)(F)C(F)(F)C(F)(F)C(F)(F)C(F)(F)C(F)(F)F | inactive |  |
| OCCC(F)(F)C(F)(F)C(F)(F)C(F)(F)C(F)(F)C(F)(F)F | inactive |  |
| C=CC(=O)OCC(F)(F)C(F)(F)C(F)(F)C(F)(F)C(F)(F)C(F)(F)C(F)(F)C(F)F | inactive |  |
| OCC(F)(F)C(F)(F)C(F)(F)C(F)(F)C(F)(F)C(F)(F)CO |  | 25.3 µM (active) |
| FC(F)(I)C(F)(F)C(F)(F)C(F)(F)I | inactive |  |
